The source of these data is the supplement of paper PMC3842684.

Assay [1] relates to P. falciparum NF54-pfs16-GFP early (I-III) stage gametocytes. Nature of the assay: relative % inhibition of viable gametocyte number; higher = more gametocytocidal. The conditions noted are these: stage: early (I-III) gametocyte, incubation 72 h. Summed up: (§1)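 Early-stage (I/IIa, day 2) or late-stage (day 8) NF54 pfs16-GFP gametocytes were isolated by magnet and plated in 384-well poly-D-lysine imaging plates at 10% parasitaemia and 0.1% haematocrit, with compound in duplicate at 5 or 0.5 µM. After 72 h at 37°C under 5% CO2 and 5% O2, MitoTracker Red was added overnight. Confocal imaging scored elongated GFP objects whose MitoTracker signal passed a cut-off as viable gametocytes. Relative inhibition was normalised against vehicle and positive-control wells on the same plate.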

The test system of assay [2] is P. falciparum NF54-pfs16-GFP late (IV-V) stage gametocytes. Described as above. The note with it: stage: late (IV-V) gametocyte, incubation 72 h. An outline of the steps:
as §1

On to `COc1ccc(Nc2nc(NCc3ccccc3)c3ccccc3n2)cc1`, for which the relative % inhibition in assay [1] (0.5 µM) amounted to 84.8%; in assay [1] (5 µM) it was 98.1%; in assay [2] (0.5 µM) it was 81.6%; in assay [2] (5 µM) it was 107%.
As to `CCOC(=O)c1cnc2ccc(OC)cc2c1Nc1ccc(N2CCN(C)CC2)cc1`, the relative % inhibition came to 53% in assay [1] (0.5 µM), 24.4% in assay [1] (5 µM), 11.9% in assay [2] (0.5 µM) and 19.4% in assay [2] (5 µM).
For `Cc1cc(N2CCN(C3CCCC3)CC2)n2c(nc3ccccc32)c1C#N`, the relative % inhibition is -10.1% in assay [1] (0.5 µM), -15.8% in assay [1] (5 µM), 11.3% in assay [2] (0.5 µM) and 6.77% in assay [2] (5 µM).
